Laboratory results: PubChem BioAssay (NCATS)
Results filed as inconclusive are left out. Calls of active or inactive are those of the source. The call rests on the fitted dose curve.
On the % scale 0 is the no-effect control and ±100 the full control effect; potency means the concentration at half of the fitted maximal effect.

Experiment: Validation screen for inhibitors of Lassa infection (AID 463096)
Conditions: Lassa virus infection, cell-based; series mostly up to 46.1 µM; activity change, negative = inhibition: at the top concentration
In the case of `CN(C)CCCN1c2ccccc2Sc2ccccc21`, the “activity change, negative = inhibition” value is reported as -28.2% (inactive). With `COc1cc2c(cc1OC)-c1cc(=Nc3c(C)cc(C)cc3C)n(C)c(=O)n1CC2` the “activity change, negative = inhibition” value was -23.6% (inactive). In the case of `CCCOc1ccccc1-c1nc2n[nH]nc2c(=O)[nH]1`, the “activity change, negative = inhibition” value is reported as 24.1% (inactive). In the case of `CN(C)C(=O)Oc1cccc([N+](C)(C)C)c1`, the “activity change, negative = inhibition” value is reported as 9.45% (inactive). With `Cn1c(=O)c2c(ncn2C)n(C)c1=O` the “activity change, negative = inhibition” value was -6.44% (inactive). In the case of `O=C(Nc1ccc([N+](=O)[O-])cc1Cl)c1cc(Cl)ccc1O`, the Potency is reported as 5.01 µM (active). In the case of `C(=C\c1ccccc1)/CN1CCN(C(c2ccccc2)c2ccccc2)CC1`, the “activity change, negative = inhibition” value is reported as -22.7% (inactive). For `COc1ccc(CCN(C)CCCC(C#N)(c2cc(OC)c(OC)c(OC)c2)C(C)C)cc1OC` (centres undefined), the “activity change, negative = inhibition” value was -4.33% (inactive). With `CC(C)COCC(CN(Cc1ccccc1)c1ccccc1)N1CCCC1` (centres undefined) the “activity change, negative = inhibition” value was 10.2% (inactive). For `C[C@]12C=CC(=O)C=C1CC[C@H]1[C@@H]3C[C@@H](O)[C@](O)(C(=O)CO)[C@@]3(C)C[C@H](O)[C@@]12F`, the “activity change, negative = inhibition” value was -9.77% (inactive). In the case of `CNC[C@H](O)c1ccc(O)c(O)c1`, the “activity change, negative = inhibition” value is reported as -10.8% (inactive). With `O=C(CCCN1CCC(O)(c2cccc(C(F)(F)F)c2)CC1)c1ccc(F)cc1` the “activity change, negative = inhibition” value was -37.3% (inactive). In the case of `COc1ccccc1N1CCN(CC(O)COc2cccc3ccccc23)CC1` (centres undefined), the “activity change, negative = inhibition” value is reported as -37.9% (inactive). With `CN(C(=O)CCCOc1ccc2[nH]c(=O)ccc2c1)C1CCCCC1` the “activity change, negative = inhibition” value was -5.92% (inactive). In the case of `O=C(CCNNC(=O)c1ccncc1)NCc1ccccc1`, the “activity change, negative = inhibition” value is reported as -1.99% (inactive). For `NCCc1cnc[nH]1`, the “activity change, negative = inhibition” value was 4.44% (inactive). With `C#CCN(C)Cc1ccccc1` the “activity change, negative = inhibition” value was 4.53% (inactive). In the case of `O=C(O)CN(CCOCCOCCN(CC(=O)O)CC(=O)O)CC(=O)O`, the “activity change, negative = inhibition” value is reported as 4.67% (inactive). With `Clc1ccc(Cn2c(CN3CCCC3)nc3ccccc32)cc1` the “activity change, negative = inhibition” value was -22.1% (inactive).
